Test results published in PubChem BioAssay (NCATS).
Results filed as inconclusive are left out. Entries that show only a call come without a potency. Activity calls are given as the source filed them. Unless noted, calls come from the whole dose curve; as a rule, active = well fitted curve in the direction sought with a large enough effect; inconclusive = small, poorly fitted or top-dose-only effect, or another doubt; inactive = no such curve, though single readings can be large; an effect the other way counts as inactive or inconclusive.

What was measured:
[1] = molecular target: Mitogen-activated protein kinase 10 (Mus musculus) (UniProt Q61831); assay: JNK3 AlphaScreen Assay (AID 530; active = well fitted curve in either direction with a large enough effect, not every such curve was filed as active;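 note: kinase came from lysate of stimulated human HepG2 cells; signal reports phosphorylation of biotinylated GST-cJun 1-79 at Ser73 with 10 µM ATP; series mostly up to about 57 µM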)
In short: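 Activity was read by AlphaScreen after JNK3-containing HepG2 lysate (cytokine pre-activated) phosphorylated biotinylated GST-cJun with 10 uM ATP at room temperature. Phospho-Ser73 cJun antibody with Protein-A acceptor beads provided detection.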

[2] = molecular target: Cytochrome P450 3A4 (Homo sapiens) (UniProt P08684); assay: qHTS Assay for Inhibitors and Substrates of Cytochrome P450 3A4 (AID 884); note: potency is the fitted concentration of half-maximal effect; nearly all actives have a fitted effect of over 50% in size
Chain of Cytochrome P450 3A4 (Homo sapiens) (P08684 whole entry, looked up): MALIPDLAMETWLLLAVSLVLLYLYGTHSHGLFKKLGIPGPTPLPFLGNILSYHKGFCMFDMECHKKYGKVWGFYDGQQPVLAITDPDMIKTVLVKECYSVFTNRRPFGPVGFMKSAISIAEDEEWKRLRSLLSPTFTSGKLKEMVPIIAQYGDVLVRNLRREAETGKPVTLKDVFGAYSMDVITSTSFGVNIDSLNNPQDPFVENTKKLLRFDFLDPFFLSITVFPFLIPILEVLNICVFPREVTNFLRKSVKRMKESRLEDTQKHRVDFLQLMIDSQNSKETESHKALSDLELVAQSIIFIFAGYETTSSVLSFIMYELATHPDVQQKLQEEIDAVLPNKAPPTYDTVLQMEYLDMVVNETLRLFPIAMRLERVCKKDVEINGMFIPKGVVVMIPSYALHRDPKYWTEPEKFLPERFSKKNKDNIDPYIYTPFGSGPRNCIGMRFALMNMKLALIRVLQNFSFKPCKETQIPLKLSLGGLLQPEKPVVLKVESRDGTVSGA
In short: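 Luminescent readout of luciferin produced by CYP3A4 (20 nM) dealkylation of Luciferin-PPXE, 25 uM (its KM). NADPH-driven reaction ran 60 min at RT after 10 min compound preincubation; data scaled to 57 uM ketoconazole as 100% inhibition.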

[3] = molecular target: Cytochrome P450 3A4 (Homo sapiens) (UniProt P08684); assay: qHTS Assay for Activators of Cytochrome P450 3A4 (AID 885); note: nearly all actives have a fitted effect of over 65% in size
In short: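 Human CYP3A4 dealkylates Luciferin-PPXE to luciferin, which luciferase detection converts to light. Substrate was at its KM (25uM), buffer 200mM KPO4, reaction 60 min at RT.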

SMILES	outcome [1]	Potency [2]	Potency [3]
COC(=O)c1ccc(C(NC(=O)OCc2ccccc2)/C(F)=C/[C@@H](C)C(=O)NCc2ccc(-c3ccccc3)cc2)cc1 (stereo not given in full)	inactive	3.98 µM (active)	inactive
CC(=O)N1C2(C=CC1(C)C(=O)NCCN1CCOCC1)CCCCC2 (stereo not given)	inactive	10 µM (active)	inactive
COC(=O)c1ccc(C(NC(=O)OCc2ccccc2)/C(C)=C/[C@@H](C)C(=O)NCCN2CCOCC2)cc1 (stereo not given in full)	inactive	3.16 µM (active)	inactive
COC(=O)CNC(=O)[C@@]1(C)C=C[C@@H](Cc2ccccc2)N1C(=O)OC	inactive	12.6 µM (active)	inactive
COC(=O)[C@H](Cc1ccccc1)NC(=O)[C@@]1(C)C[C@@H]1[C@@H](NC(=O)OCc1ccccc1)c1ccccc1	inactive	2 µM (active)	inactive
CCC[C@@H]1C[C@@]1(CCC)[C@@H](NC(=O)c1ccccc1)c1ccc(C(=O)OC)cc1	inactive	6.31 µM (active)	inactive
COC(=O)c1ccc(C(/C=C/[C@@H](C)C(=O)NCc2ccc(OC)c(O)c2)NC(=O)OCc2ccccc2)cc1 (stereo not given in full)	inactive	6.31 µM (active)	inactive
CC(C)CC1(C(=O)NCCc2c[nH]c3ccccc23)C=CCN1C(=O)c1ccccc1 (stereo not given)	inactive	3.16 µM (active)	inactive
C[C@@H]1C=C[C@](Cc2ccccc2)(C(=O)NCCN2CCOCC2)N1C(=O)c1ccccc1	inactive	5.01 µM (active)	inactive
CCCCNC(=O)C(c1ccc(OCC(=O)OC)c(C(=O)OC)c1)N(Cc1ccccc1)C(=O)CCCCCN1C(=O)NC(c2ccc(-c3ccccc3)cc2)C(C(=O)OCc2ccccc2)=C1C (stereo not given)	inactive	5.01 µM (active)	inactive
COC(=O)c1ccc(C(NC(=O)OCc2ccccc2)/C(C)=C/[C@@H](C)C(=O)NCc2cccnc2)cc1 (stereo not given in full)	inactive	0.794 µM (active)	inactive
CNC(=O)[C@@H]1C[C@H]1[C@@H](NC(=O)OCc1ccccc1)c1ccccc1	inactive	12.6 µM (active)	inactive
C=C(N(C)C)[C@]1(C)C[C@H]1[C@H](NC(=O)CNC(=O)OCc1ccccc1)c1ccccc1	inactive	7.94 µM (active)	inactive
COC(=O)c1ccc(C(NC(=O)OCc2ccccc2)/C(C)=C/[C@@H](C)C(=O)NCCO)cc1 (stereo not given in full)	inactive	2.51 µM (active)	inactive
CN(C)C(=O)[C@@H]1C[C@H]1[C@@H](NC(=O)OCc1ccccc1)c1ccccc1	inactive	10 µM (active)	inactive
COC(=O)c1ccc(C(NC(=O)OCc2ccccc2)/C(=C/[C@@H](C)C(=O)Nc2ccc(OC)cc2)c2cccnc2)cc1 (stereo not given in full)	inactive	1 µM (active)	inactive
CCCCCCN(C(=O)CCCCCN1C(=O)NC(c2ccc(C(F)(F)F)cc2)C(C(=O)OCc2ccccc2)=C1C)C(C(=O)NCCCC)c1ccc(OCC(=O)OC)c(C(=O)OC)c1 (stereo not given)	inactive	3.98 µM (active)	inactive
COC(=O)CNC(=O)C1(C)C=CCN1C(=O)c1ccccc1 (stereo not given)	inactive	39.8 µM (active)	inactive
CN(C)C(=O)[C@]1(C)C[C@H]1[C@H](NC(=O)CNC(=O)[C@@H]1CCCN1C(=O)[C@]1(C)C[C@H]1[C@H](NC(=O)OCc1ccccc1)c1ccccc1)c1ccccc1	inactive	0.398 µM (active)	inactive
CNC(=O)[C@H](C)/C=C/C(NC(=O)OCc1ccccc1)c1ccc(C(=O)OC)cc1 (stereo not given in full)	inactive	7.94 µM (active)	inactive
CCCCNC(=O)C(c1ccc(OCC(=O)OC)c(C(=O)OC)c1)N(CCc1ccccc1)C(=O)CCCCCN1C(=O)NC(c2ccc(-c3ccccc3)cc2)C(C(=O)OCc2ccccc2)=C1C (stereo not given)	inactive	5.01 µM (active)	inactive
CCCCNC(=O)C(c1ccc(OCC(=O)OC)c(C(=O)OC)c1)N(CCc1ccccn1)C(=O)CCCCCN1C(=O)NC(c2ccc(-c3ccccc3)cc2)C(C(=O)OCc2ccccc2)=C1C (stereo not given)	inactive	7.94 µM (active)	inactive
CC1(C(=O)NCCc2c[nH]c3ccccc23)C=CCN1C(=O)c1ccccc1 (stereo not given)	inactive	10 µM (active)	inactive
COC(=O)c1ccc(C(NC(=O)OCc2ccccc2)/C(F)=C/[C@@H](C)C(=O)N[C@@H](CO)Cc2ccccc2)cc1 (stereo not given in full)	inactive	7.94 µM (active)	inactive
COC(=O)c1ccc(C(NC(=O)OCc2ccccc2)/C(I)=C/[C@@H](C)C(=O)NCc2ccncc2)cc1 (stereo not given in full)	inactive	1.58 µM (active)	inactive
CC(Cc1ccccc1)C(=O)NCc1ccncc1 (stereo not given)	inactive	2.51 µM (active)	inactive
CCC[C@@H]1C[C@@]1(CCC)[C@@H](NP(=O)(c1ccccc1)c1ccccc1)c1ccc(C(=O)OC)cc1	inactive	3.16 µM (active)	inactive
COC(=O)c1ccc(C(NC(=O)OCc2ccccc2)/C(=C/[C@@H](C)C(=O)NCc2cc(C)on2)c2cccnc2)cc1 (stereo not given in full)	inactive	1.58 µM (active)	inactive

SMILES	outcome [1]	Potency [2]	Potency [3]
COC(=O)c1ccc(C(NC(=O)OCc2ccccc2)/C(F)=C/[C@@H](C)C(=O)NCc2cc(C)on2)cc1 (stereo not given in full)	inactive	2.51 µM (active)	inactive
CNC(=O)[C@@]1(Cc2ccccc2)C=C[C@@H](C)N1C(=O)OC	inactive	12.6 µM (active)	inactive
CCCCCCN(C(=O)CCCCCN1C(=O)NC(c2ccc([N+](=O)[O-])cc2)C(C(=O)OCc2ccccc2)=C1C)C(C(=O)NCCCC)c1ccc(OCC(=O)OC)c(C(=O)OC)c1 (stereo not given)	inactive	2 µM (active)	inactive
COC(=O)c1ccc(C(NC(=O)OCc2ccccc2)/C(I)=C/[C@@H](C)C(=O)NCc2ccc(C)o2)cc1 (stereo not given in full)	inactive	10 µM (active)	inactive
COC(=O)[C@@H]1C[C@H]1[C@@H](NC(=O)c1ccc(Br)cc1)c1ccccc1	inactive	25.1 µM (active)	inactive
COCCNC(=O)C1(C)C=CC2(CCCCC2)N1C(=O)c1ccccc1 (stereo not given)	inactive	15.8 µM (active)	inactive
COC(=O)c1ccc(C(NC(=O)OCc2ccccc2)/C(I)=C/[C@@H](C)C(=O)Nc2ccccc2)cc1 (stereo not given in full)	inactive	2 µM (active)	inactive
COC(=O)c1ccc(C(NC(=O)OCc2ccccc2)/C(=C/[C@@H](C)C(=O)NCC2CC2)c2cccnc2)cc1 (stereo not given in full)	inactive	2 µM (active)	inactive
COC(=O)c1ccc(C(NC(=O)OCc2ccccc2)/C(F)=C/[C@@H](C)C(=O)NCc2ccc(OC)c(OC)c2)cc1 (stereo not given in full)	inactive	5.01 µM (active)	inactive
COC(=O)c1ccc(C(NC(=O)OCc2ccccc2)/C(=C/[C@@H](C)C(=O)NCCF)c2cccnc2)cc1 (stereo not given in full)	inactive	6.31 µM (active)	inactive
CCCCCCN(C(=O)CCCCCN1C(=O)NC(c2ccc(C(C)(C)C)cc2)C(C(=O)OCc2ccccc2)=C1C)C(C(=O)NCCCC)c1ccc(OCC(=O)OC)c(C(=O)OC)c1 (stereo not given)	inactive	1.26 µM (active)	inactive
COC(=O)c1ccc(C(NC(=O)OCc2ccccc2)/C(C)=C/[C@@H](C)C(=O)N(C)Cc2cccnc2)cc1 (stereo not given in full)	inactive	0.794 µM (active)	inactive
COC(=O)c1ccc(C(/C=C/[C@@H](C)C(=O)NCCc2c[nH]c3ccccc23)NC(=O)OCc2ccccc2)cc1 (stereo not given in full)	inactive	3.16 µM (active)	inactive
CCCC[C@@H]1C[C@H]1[C@@H](NP(=O)(c1ccccc1)c1ccccc1)c1ccccc1OC	inactive	3.98 µM (active)	inactive
COC(=O)c1ccc(C(NC(=O)OCc2ccccc2)/C(=C/[C@@H](C)C(=O)NCc2nc3ccccc3n2C)c2cccnc2)cc1 (stereo not given in full)	inactive	2 µM (active)	inactive
COC(=O)c1ccc(C(NC(=O)OCc2ccccc2)/C(F)=C/[C@@H](C)C(=O)NCCO)cc1 (stereo not given in full)	inactive	15.8 µM (active)	inactive
CC1(C(=O)NCCCNc2ncc(C(F)(F)F)cc2Cl)C=CC2(CCCCC2)N1C(=O)c1ccccc1 (stereo not given)	inactive	7.94 µM (active)	inactive
CC(=O)N1CC=CC1(C)C(=O)NCc1cc(F)cc(C(F)(F)F)c1 (stereo not given)	inactive	15.8 µM (active)	inactive
CC(C)NC(=O)[C@@H]1C[C@H]1[C@@H](NC(=O)OCc1ccccc1)c1ccccc1	inactive	3.98 µM (active)	inactive
COC(=O)c1ccc(C(/C=C/[C@@H](C)C(=O)NCCN2CCCC2)NC(=O)OCc2ccccc2)cc1 (stereo not given in full)	inactive	10 µM (active)	inactive
COC(=O)c1ccc(C(NC(=O)OCc2ccccc2)/C(=C/[C@@H](C)C(=O)N[C@@H](CO)Cc2ccccc2)c2cccnc2)cc1 (stereo not given in full)	inactive	1 µM (active)	inactive
CC(C)CC1(C(=O)NCCN2CCOCC2)C=CCN1C(=O)c1ccccc1 (stereo not given)	inactive	12.6 µM (active)	inactive
CC(=O)N1[C@H](C)C=C[C@]1(Cc1ccccc1)C(=O)NCc1ccc(C)o1	inactive	5.01 µM (active)	inactive
COC(=O)c1ccc(C(NC(=O)OCc2ccccc2)/C(C)=C/[C@@H](C)C(=O)Nc2ccc(OC)cc2)cc1 (stereo not given in full)	inactive	2.51 µM (active)	inactive
COC(=O)[C@H](Cc1ccccc1)NC(=O)[C@]1(C)C[C@H]1[C@H](NC(=O)OCc1ccccc1)c1ccccc1	inactive	2 µM (active)	inactive
COC(=O)c1ccc(C(NC(=O)OCc2ccccc2)/C(F)=C/[C@@H](C)C(=O)NCc2cccnc2)cc1 (stereo not given in full)	inactive	1.26 µM (active)	inactive
COC(=O)c1ccc(C(NC(=O)OCc2ccccc2)/C(=C/[C@@H](C)C(=O)N(C)Cc2cccnc2)c2cccnc2)cc1 (stereo not given in full)	inactive	0.631 µM (active)	inactive
